Values joined by “and” are separate entries in the source; they are usually repeats but may differ in a detail not shown here. Identical values can stand only once. Screen size: about 330,000 compounds; about 1,900 (0.58%) were called active. Another 4% or so got no clear call; they are omitted. Cut-off read from the data, not from the text of the source: inconclusive = inhibition above about 70% without an active follow-up result; inactive = below that. A selection follows. Entries with a potency or affinity are not part of this list.
experiment: M. tuberculosis growth inhibition, HTS (AID 449762);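 note: bacterial growth assessed after seven days of incubation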; details: M. tuberculosis H37Rv growth inhibition, 7H9 media; at 25 µM; stronger effect = higher value

Row | SMILES | inhibition
1 | COc1ccc(-c2noc(C3CCCN(S(=O)(=O)c4ccc(C)c(Cl)c4)C3)n2)cc1OC (stereo unspecified) | -3.19% (inactive)
2 | CCCC(C)NC(=O)COc1ccc(S(=O)(=O)c2ccc(OCC(=O)NC(C)CCC)cc2)cc1 (stereo unspecified) | -8.03% (inactive)
3 | O=C(Nc1cccnc1)C1CCN(S(=O)(=O)c2ccc(Cl)cc2)CC1 | 0.94% (inactive)
4 | CSCCC(NC(=O)CCC(=O)OC1CC[C@H]2[C@@H]3CC[C@H]4CC(=O)CC[C@]4(C)[C@H]3CC[C@]12C)C(=O)O (stereo partly specified) | 2.77% (inactive)
5 | CCOC(=O)c1c(NC(=O)CSc2nnc(C)s2)sc2c1CCC(CC)C2 (stereo unspecified) | -2.5% (inactive)
6 | COC(=O)C1=C(N)OC2=C(C(=O)CC(C)(C)C2)C1c1ccccc1OCC#N (stereo unspecified) | 4.16% (inactive)
7 | Cc1ccc(NC(=O)C2CCCN(c3ncccn3)C2)c(C)c1 (stereo unspecified) | 7.16% (inactive)
8 | CCCc1ccc2oc(C(=O)N(C)Cc3cnccn3)c(C)c2c1 | -5.84% (inactive)
9 | CCCc1ccc2oc(C(=O)N(C)Cc3ccn[nH]3)c(C)c2c1 | 4.45% (inactive)
10 | Cc1cc(C)c(NC(=O)CSc2nnc(CN3CCOCC3)n2C)c(C)c1 | -5.19% (inactive)
11 | Cc1ccc(NC(=O)CSc2nnc(Cc3ccccc3)o2)cc1 | -3.22% (inactive)
12 | Cc1cccc(NC(=O)CSc2nnc(Cc3ccccc3)o2)c1 | 9.03% (inactive)
13 | O=C(COC(=O)CCC(=O)c1ccc(F)cc1)NC1CCCCC1 | -5.44% (inactive)
14 | CC12CCC(=O)N1C(C(=O)O)Cc1c2[nH]c2ccccc12 (stereo unspecified) | 6.77% (inactive)
15 | CC1(C)NC(C(=O)O)Cc2c1[nH]c1ccccc21 (stereo unspecified) | -1.33% (inactive)
16 | CC1Cc2ccccc2N1CC(=O)Nc1cccc(S(N)(=O)=O)c1 (stereo unspecified) | 3.61% (inactive)
17 | CCOc1ccc(CCNC(=O)c2nn(C)c3c2CS(=O)(=O)c2ccccc2-3)cc1OCC | 3.57% (inactive)
18 | O=C(NC1=NCCS1)C1CCN(S(=O)(=O)c2cc([N+](=O)[O-])ccc2Cl)CC1 | -7.02% (inactive)
19 | O=C(NC1CC1)C1CCN(S(=O)(=O)c2cc([N+](=O)[O-])ccc2Cl)CC1 | -3.67% (inactive)
20 | CC(=O)c1cccc(OCc2cc(C(=O)N(C)CCc3cnn(C)c3)no2)c1 | 1.92% (inactive)
21 | CCN(Cc1cnn(C)c1)C(=O)c1cc(COc2cc(C)c(Cl)c(C)c2)on1 | 10% (inactive)
22 | COc1ccc(Cl)cc1Nc1cc(C)nc2nc(C)nn12 | 2.13% (inactive)
23 | COc1ccc(/C=C/C2=CCN(C)CC2)cc1 | -5.45% (inactive)

Row | SMILES | inhibition
24 | OC(CN1CC=C(/C=C/c2ccc(Br)cc2)CC1)c1ccccc1 (stereo unspecified) | 10.3% (inactive)
25 | Cc1cc(C(=O)NCC(=O)Nc2c(C)cccc2C)c2ccccc2n1 | -6.3% (inactive)
26 | O=C(NCCCN1CCOCC1)C1CCN(S(=O)(=O)c2ccccc2)CC1 | -0.05% (inactive)
27 | CCCOc1ccc(C(=O)N/N=C/c2ccc(-c3ccc(S(=O)(=O)Nc4ncccn4)cc3)o2)cc1 | 7.99% (inactive)
28 | O=C(N/N=C/c1ccc(-c2ccc(S(=O)(=O)Nc3ncccn3)cc2)o1)c1cc2ccccc2cc1O | -7.05% (inactive)
29 | CCC1CCC(C(=O)NNC(=O)OC)CC1 (stereo unspecified) | -7.14% (inactive)
30 | COc1cccc(Nc2nnc(SCC(=O)Nc3sccc3C(N)=O)s2)c1 | 0.87% (inactive)
31 | Cc1ccc(-c2c[n+](CC(=O)Nc3c(C)cccc3C)c3n2CCC3)cc1 | 11.9% (inactive)
32 | COc1ccc(C(=O)C[n+]2cc(-c3ccc(OC)cc3)n3c2CCCC3)cc1 | 5.06% (inactive)
33 | Cc1ccc(NC(=O)C[n+]2cc(-c3ccccc3)n3c2CCC3)cc1 | 5.89% (inactive)
34 | Cn1c(NC(=O)C[n+]2cc(-c3ccc(Cl)cc3)n3c2CCC3)cc(=O)n(C)c1=O | -2.19% (inactive)
35 | Cc1ccc(C(=O)C[n+]2cc(-c3ccccc3)n3c2CCCCC3)cc1 | 2.54% (inactive) and -2.93% (inactive)
36 | Cc1ccc(-c2c[n+](CC(=O)c3cccs3)c3n2CCC3)cc1 | -3.4% (inactive)
37 | Cc1c(C(=O)N2CCOCC2)cc(C(C)(C)C)n1-c1ccccc1 | -3.73% (inactive)
38 | O=C(OCCNc1nc(-c2ccccc2)nc2ccccc12)c1cccnc1 | 10.2% (inactive)
39 | COc1ccccc1NC(=O)CN1CCN(C(=O)C2CCCO2)CC1 (stereo unspecified) | -18.2% (inactive)
40 | NC(=O)CSc1nnc(-c2cc(-c3cccs3)nc3ccccc23)o1 | 5.91% (inactive)
41 | Cc1sc(NC(=O)CN2CCCC2)nc1-c1ccc2c(c1)CCN2C(=O)c1cccc(F)c1 | 9.15% (inactive)
42 | CN(C)C(=N)c1n[nH]nc1SCc1ccc(Cl)c(Cl)c1 | -2.06% (inactive)
43 | CCCN(CC1CC1)C(=O)COC(=O)c1oc2ccc(OCC)cc2c1C | 2.37% (inactive)
44 | CCOc1ccc(N2C(=O)c3ccc(C(=O)OCc4c(C)noc4C)cc3C2=O)cc1 | -11.4% (inactive)
45 | COc1ccc(CNC(=O)c2cc(C3CC3)on2)cc1 | 8.82% (inactive)
46 | O=C(c1ccc(Br)o1)N1CCc2ccccc21 | -3.15% (inactive)

Row | SMILES | inhibition
47 | O=C(NC(=S)N1CCc2ccccc21)c1ccccc1Br | 6.29% (inactive)
48 | CC(OC(=O)c1cccnc1Cl)C(=O)Nc1ccc2c(c1)OCO2 (stereo unspecified) | 0.24% (inactive)
49 | C=CCOc1cccc(C2C(C(=O)c3ccco3)=C(O)C(=O)N2CCN(CC)CC)c1 (stereo unspecified) | -1.23% (inactive)
50 | CCOC(=O)c1ccc(-c2ccc(C=O)o2)cc1 | 12.7% (inactive)
51 | CCCOC(=O)c1cc(-c2ccc(C=O)o2)ccc1Cl | 9.94% (inactive)
52 | CC(C)(C)NC(=O)COC(=O)c1ccc(S(=O)(=O)N2CCCC2)cc1 | 5.11% (inactive)
53 | CN(C)CCCN1C(=O)c2cccc3c([N+](=O)[O-])ccc(c23)C1=O | 36.5% (inactive)
54 | Cc1nnc(N2C(=O)c3cccc4c([N+](=O)[O-])ccc(c34)C2=O)s1 | -2.32% (inactive)
55 | Cc1ccc(S(=O)(=O)NCC(=O)OCC(=O)Nc2cccc(S(=O)(=O)NC3=NCCCCC3)c2)cc1 | 7.74% (inactive)
56 | COCCn1cnnc1SCC(=O)Nc1cccc(S(=O)(=O)N(C)c2ccccc2)c1 | -4.95% (inactive)
57 | COc1cc(OC)c(C(=O)Nc2cccnc2)cc1OC | 3.08% (inactive)
58 | CN(C)c1ncc(S(=O)(=O)c2ccccc2)c(N)n1 | -5.65% (inactive)
59 | CN1CCN(C2=Cc3ccccc3Sc3cc(F)ccc32)CC1 | -12.7% (inactive)
60 | CN1CCN(c2ccc(F)cc2N)CC1 | -0.88% (inactive)
61 | CCOc1ccc(S(=O)(=O)NCCC(=O)N2CCC(Cc3ccccc3)CC2)cc1 | 44.3% (inactive)
62 | CCN(CC)S(=O)(=O)c1ccc(N2CCN(CCO)CC2)nc1 | -5.66% (inactive)
63 | Cc1nc2ccc(NC(=O)c3cc([N+](=O)[O-])cc([N+](=O)[O-])c3Cl)cc2s1 | 38.8% (inactive)
64 | Cc1nc2ccc(NC(=O)c3ccc([N+](=O)[O-])cc3)cc2s1 | 3.43% (inactive)
65 | COc1ccc(S(=O)(=O)N2CCN(CC(=O)Nc3ccccc3Cl)CC2)cc1 | -4.47% (inactive)
66 | CN(C)C1(CNC(=O)Nc2ccccc2)CCCCC1 | 3.43% (inactive)
67 | CN(C)C1(CNC(=O)c2ccc(NS(=O)(=O)c3ccc(Cl)c(Cl)c3)cc2)CCCCC1 | -3.67% (inactive)
68 | CCc1cc2c(=O)n(CC(=O)NCCc3ccc(OC)c(OC)c3)cnc2s1 | -7.38% (inactive)
69 | CCN(CC)C(=O)CN(c1cccc(Br)c1)S(C)(=O)=O | -7.74% (inactive)

Row | SMILES | inhibition
70 | COC(C/C=C/[C@H](O)[C@@H](C)OCc1ccccc1)OC | -3.21% (inactive)
71 | O=C(C1=C[C@H](c2csc3ccccc23)C[C@H](OCCCCO)O1)N1CCN(Cc2ccc3c(c2)OCO3)CC1 | 59.9% (inactive)
72 | O=C(C1=C[C@H](c2csc3ccccc23)C[C@H](OCc2ccc(CO)cc2)O1)N1CCN(Cc2ccc3c(c2)OCO3)CC1 | 21.8% (inactive)
73 | Cc1ccc(/C=C/C(=O)O)cc1S(=O)(=O)N1CCc2ccccc21 | -1.47% (inactive)
74 | C/C(=N\NC(=O)c1sccc1C)c1cccnc1 | -1.12% (inactive)
75 | CCN1CC(CN(C)Cc2nc(COc3ccccc3)no2)CC1=O (stereo unspecified) | 2.85% (inactive)
76 | C[C@H](NCCc1ccc(O)cc1)[C@H](O)c1ccc(O)cc1 | 1.5% (inactive)
77 | C[C@@H](NCCc1ccc(O)cc1)[C@@H](O)c1ccc(O)cc1 | -1.64% (inactive)
78 | CCCCNC(=O)c1c(CSc2ccc(Cl)cc2)noc1C(=O)NCc1ccccc1 | 8.53% (inactive)
79 | CC(C)(C)c1[nH]nc2c1C(Cc1ccccc1)C(C#N)=C(N)O2 (stereo unspecified) | -0.95% (inactive)
80 | COc1ccccc1Nc1ccc(C(=O)NC2CCCCC2)cn1 | -2.47% (inactive)
81 | C/C(CC(=O)NC(C)(C)C)=N\NC(=O)COc1ccc(C)cc1Br | 2.95% (inactive)
82 | C/C(=N\NC(=O)COc1ccc(C)cc1[N+](=O)[O-])c1cccs1 | 2.03% (inactive)
83 | Cc1ccsc1C(=O)OCC(=O)NCc1ccccc1 | -4.47% (inactive)
84 | COc1cccc(/C=C2\SC(=S)N(CCCC(=O)NC3=NCCS3)C2=O)c1 | 2.44% (inactive)
85 | Cc1cc(C=C2C(=O)N(C)C(=S)N(C)C2=O)c(C)n1C1CCCC1 | 64.7% (inactive)
86 | Cc1cc(C=C2C(=O)N(C)C(=S)N(C)C2=O)c(C)n1C1CCCCC1 | -5.32% (inactive)
87 | CCOC(=O)C1CCN(S(=O)(=O)c2ccc(-c3cc(C(F)(F)F)n(C)n3)s2)CC1 | -4.16% (inactive)
88 | Cc1cnc(C(=O)Nc2cccc3ncccc23)cn1 | -2.6% (inactive)
89 | Cc1c(C)c(C)c(CO/N=C/c2cccs2)c(C)c1C | -0.39% (inactive)
90 | COc1cc(NCCCCCCCN)c2ncccc2c1 | 7.02% (inactive)
91 | COc1cc(NC(C)CCCN)c2ncccc2c1Oc1ccccc1 (stereo unspecified) | -3.95% (inactive)

— PubChem BioAssay AID449762 (Southern Research Specialized Biocontainment Screening …, 2010)
